The list is not random: actives were taken first. Their share in the collection is about 4.3%.
TRPM1 prom inh: inhibitors of MITF-dependent TRPM1 promoter reporter, primary screen, cell-based, SK-MEL-5, single point, luciferase. SK-MEL-5 TRPM1 promoter luciferase, 24 h. inhibition, % at 12.5 µM. AID 488899, 2010. 0.83% of 330,000 active;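 active = mean inhibition across replicates of 60% or more, whatever share of single replicates reaches that level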
CF NFkB block: inhibitors of PAF-induced NF-kB signaling, primary screen, cell-based, GFP fluorescence, uHTS | KKLEB NF-kB-GFP reporter, GFP fluorescence overnight | inhibition, % at 5 µM | 0.86% of 360,000 active | AID 588850, 2011;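 active = at least 50% inhibition at 5 µM, scaled per plate between neutral and stimulator controls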;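 also: PAF is a Pseudomonas aeruginosa culture filtrate used as stimulus; plate controls were PAF-stimulated DMSO wells for no effect and unstimulated DMSO wells for full effect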
Peg3 prom inh-1: Peg3 promoter-driven luciferase inhibitors, primary screen, cell-based, HeLa, luciferase luminescence; HeLa PEG-Prom luciferase reporter, overnight; inhibition, % at 20 µM; 1.7% of 360,000 active;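 active = inhibition of at least 50% at 20 µM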
KKLEB cytotox: cytotoxicity in KKLEB CF airway cells, primary screen, cytotoxicity control for CF NF-kB inhibitor project, cell-based, uHTS, fluorescence assay plates; KKLEB CF airway cells viability, ATPlite luminescence, overnight; hits give low values; cells stimulated with P. aeruginosa culture filtrate; activity change (cytotoxicity), % at 5 µM; 0.36% of 360,000 active; AID 602141, 2011;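 active = corrected activity change at or below -50% at 5 µM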
HIF-2a block: HIF-2a reporter inhibitors, primary screen, luminescence, 786-0 RCC cells; 786-0 RCC cells HIF-2a reporter, luciferase luminescence, overnight; 0.72% of 360,000 active; inhibition, % at 18.8 µM;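 active = inhibition of the luminescence signal of 40% or more relative to plate controls, in a single-dose primary screen at 18.75 µM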
CHOP inh: inhibitors of CHOP promoter induction, primary screen, cell-based, unfolded protein response, luciferase reporter. inhibition, % at 10 µM. 3.8% of 220,000 active. CHO-K1 CHOP-promoter luciferase, tunicamycin-induced, 15-18 h;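 active = compounds that reduced the stress-induced luciferase reporter signal by more than about 70% of percent inhibition, limit read from the data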;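 also: 0% = tunicamycin plus vehicle and 100% = wells without tunicamycin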
Peg3 prom inh-2: Peg3 promoter reporter inhibitors, retest, confirmation, cell-based, HeLa, luciferase reporter, single concentration. shares compounds with Peg3 prom inh-1. HeLa PEG-Prom luciferase reporter, luminescence, overnight. inhibition, % at 20 µM. 84% of 1,300 active. AID 602417, 2012;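 active = at 20 µM dose, 40% or more inhibition averaged across four replicates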
The depositor's hits bear a star.

Results for CCC(C(=O)NC(C)(C)C)N(Cc1ccco1)C(=O)CNS(=O)(=O)c1ccc(OC)cc1 (stereo not given) ?
TRPM1 prom inh: 4; CF NFkB block: -8; Peg3 prom inh-1: 11; KKLEB cytotox: -11; HIF-2a block: 3

Results for COC(=O)CCCn1cc(CN2CC(N(C)C)CS2(=O)=O)nn1 (stereo not given) ?
HIF-2a block: 12

What do the screens show for `C(=N\N=C\c1ccccn1)/c1ccccn1`?
TRPM1 prom inh: 2; CF NFkB block: -4; Peg3 prom inh-1: 4; KKLEB cytotox: -2; HIF-2a block: 4

Results for CCCN1CCc2c(sc(NC(=O)c3ccc(S(=O)(=O)N4CCN(C(=O)OCC)CC4)cc3)c2C(N)=O)C1 ?
TRPM1 prom inh: 51; CF NFkB block: -11; Peg3 prom inh-1: 65*; KKLEB cytotox: -12; HIF-2a block: 22; Peg3 prom inh-2: 58*

What do the screens show for `O=c1c2c3c(sc2nc(N2CCNCC2)n1CCc1ccccc1)CCCCC3`?
TRPM1 prom inh: 69*; CF NFkB block: 7; Peg3 prom inh-1: 105*; KKLEB cytotox: -16; HIF-2a block: -19; CHOP inh: 53; Peg3 prom inh-2: 96*

What do the screens show for `COc1ccc2c(c1OC)C(=O)N1c3ccccc3C(=O)N(c3ccccc3F)C21` (stereo not given)?
TRPM1 prom inh: 9; CF NFkB block: 86*; Peg3 prom inh-1: 62*; KKLEB cytotox: -87*; HIF-2a block: 7; CHOP inh: 30; Peg3 prom inh-2: 45*

Results for O=C(Nc1ncc([N+](=O)[O-])s1)c1ccc2c(c1)OCO2 ?
TRPM1 prom inh: 65*; CF NFkB block: 46; Peg3 prom inh-1: 70*; KKLEB cytotox: -11; HIF-2a block: 61*; Peg3 prom inh-2: 64*

Results for CCS(=O)(=O)c1nnnn1-c1ccccc1S(C)(=O)=O ?
TRPM1 prom inh: 48; CF NFkB block: 29; Peg3 prom inh-1: 58*; KKLEB cytotox: 1; HIF-2a block: 21; CHOP inh: 15; Peg3 prom inh-2: 38

What do the screens show for `CC(C)N(C(=O)[C@H]1CC(CC(=O)NCc2cccc(C(F)(F)F)c2)C(=O)N2CCc3c([nH]c4ccccc34)[C@]12C)C(C)C` (stereo not given in full)?
TRPM1 prom inh: 35; CF NFkB block: 24; Peg3 prom inh-1: 68*; KKLEB cytotox: -11; HIF-2a block: 10; Peg3 prom inh-2: 22

Results for COc1ccc(CCNC(=O)C(=O)NCC2CCCN2S(=O)(=O)c2ccccc2)cc1OC (stereo not given) ?
TRPM1 prom inh: -2; CF NFkB block: -7; Peg3 prom inh-1: 56*; KKLEB cytotox: 8; HIF-2a block: 19; Peg3 prom inh-2: 58*

What do the screens show for `Cc1ccc(-c2csc(NCCn3c(-c4ccncc4)nc4ccccc43)n2)cc1`?
TRPM1 prom inh: 29; CF NFkB block: 15; Peg3 prom inh-1: 38; KKLEB cytotox: -14; HIF-2a block: 6

How did CC(C)(C)OC(=O)NCc1ccc(CNC(=O)c2nc[nH]c2C(=O)N2CCN(C(=O)OC(C)(C)C)CC2)cc1 do in these assays?
TRPM1 prom inh: 21; CF NFkB block: -3; Peg3 prom inh-1: 51*; KKLEB cytotox: -11; HIF-2a block: 9; Peg3 prom inh-2: 28

What do the screens show for `O=C(NC(=S)Nc1ccccc1N1CCOCC1)c1ccc(-c2ccccc2F)o1`?
TRPM1 prom inh: -7; CF NFkB block: 6; Peg3 prom inh-1: 30; KKLEB cytotox: -8; HIF-2a block: -22; CHOP inh: -17

What do the screens show for `CCc1ccc(NC(=O)CSc2nc3ccccc3c(=O)n2CCCN2CCC(C)CC2)cc1`?
TRPM1 prom inh: -12; CF NFkB block: 14; Peg3 prom inh-1: 93*; KKLEB cytotox: -14; HIF-2a block: -6; CHOP inh: -7; Peg3 prom inh-2: 95*
